Bioassay records (PubChem)
This is one part of a sample in which hits are shown more often than they occur.
APE1 inh: APE1 (human) endonuclease inhibition | Potency, µM (doses to about 65.8 µM), for the others: top-dose activity change, negative = inhibition, hits mostly inhibitors | 350,000 tested, 0.35% active | P27695 | AID 2517 | recombinant APE1, TAMRA/BHQ-2 abasic DNA cleavage fluorescence;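 note: plate controls were vehicle for no effect and reference inhibitor for full effect; nearly all actives have a fitted effect of over 55% in size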
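APE1 at 0.75 nM final was preincubated with compound 15 min at room temperature, then 50 nM double-stranded THF abasic-site substrate (5'-TAMRA/3'-BHQ-2) was added. Fluorescence (ex 525/em 598 nm) was read kinetically; third-minus-first read gave activity.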
GoLoco inh red: RGS12 GoLoco-Gai1 interaction inhibition | P63096 | Gai1:RGS12 GoLoco peptide FP, rhodamine, 10 min | Potency, µM (series often up to 61.6 µM), without a hit: at the top dose activity, negative = inhibition, usual class: inhibitors | 230,000 tested, 0.44% active; active = well fitted inhibition curve with a large enough effect, not every such curve was filed as active; inactive = no such curve, though single readings can be large or run the other way; note: nearly all actives have a fitted effect of over 30% in size
BLM helicase inh: inhibitors of human Bloom syndrome helicase BLM; P54132; recombinant BLM DNA unwinding, fluorescence dequenching; 350,000 tested, 0.2% active; Potency, µM (top dose mostly 56.1 µM), for the others: top-dose activity change, negative = inhibition, actives largely listed as inhibitors;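 note: plate controls were vehicle for no effect and no enzyme for full effect; nearly all actives have a fitted effect of over 35% in size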
KDM4E inh: inhibitors of human JMJD2E histone demethylase; B2RXH2; JMJD2E catalytic domain, FDH-coupled NADH fluorescence (FDH is formaldehyde dehydrogenase); Potency, µM (highest dose often 57.1 µM), without a hit: top-dose activity change, negative = inhibition, usual class: inhibitors; 230,000 tested, 1.6% active; active = well fitted inhibition curve with a large enough effect, not every such curve was filed as active; inconclusive = small, poorly fitted or top-dose-only effect, or another doubt; inactive = no such curve, though single readings can be large or run the other way;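 note: 0% = wells with enzyme and -100% = buffer wells without enzyme; nearly all actives have a fitted effect of over 50% in size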
RECQ1 helicase: RECQ1 (human) helicase inhibition; P46063; RECQ1 DNA unwinding, red fluorescence kinetic read; Potency, µM (highest dose often 57.3 µM), inactives show at the highest dose activity, negative = inhibition, most hits filed as inhibitors; 240,000 tested, 0.54% active; AID 2549;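 note: plate controls were vehicle for no effect and no enzyme for full effect; nearly all actives have a fitted effect of over 30% in size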
Target sequence (P46063 whole entry, looked up): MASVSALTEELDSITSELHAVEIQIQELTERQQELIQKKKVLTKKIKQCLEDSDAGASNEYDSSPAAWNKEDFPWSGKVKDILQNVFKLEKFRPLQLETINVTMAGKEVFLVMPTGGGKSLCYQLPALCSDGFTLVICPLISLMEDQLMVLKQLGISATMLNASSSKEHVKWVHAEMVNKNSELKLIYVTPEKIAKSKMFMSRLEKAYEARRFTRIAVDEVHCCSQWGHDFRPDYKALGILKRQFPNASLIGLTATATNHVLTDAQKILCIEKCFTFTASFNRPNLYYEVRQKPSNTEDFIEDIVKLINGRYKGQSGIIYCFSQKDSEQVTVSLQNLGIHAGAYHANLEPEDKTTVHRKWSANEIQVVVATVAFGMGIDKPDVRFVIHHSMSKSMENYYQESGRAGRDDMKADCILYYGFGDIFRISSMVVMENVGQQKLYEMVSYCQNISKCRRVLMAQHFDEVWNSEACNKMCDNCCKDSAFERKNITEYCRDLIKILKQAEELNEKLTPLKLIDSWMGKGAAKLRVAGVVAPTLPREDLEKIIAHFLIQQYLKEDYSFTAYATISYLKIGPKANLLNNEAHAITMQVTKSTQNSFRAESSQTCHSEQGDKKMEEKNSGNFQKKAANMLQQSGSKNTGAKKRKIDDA
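RECQ1T1 50 nM; forked duplex (20 bp + 30-nt ss tails) 200 nM, ATP 2 mM final; pH 8.0, 2 mM MgCl2, 2.5 ug/ml poly(dI-dC); 15 min compound preincubation; discontinuous kinetic read over 2 h at RT.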
L3MBTL1 block: inhibitors of human L3MBTL1; AID 485360; Potency, µM (series often up to 57.1 µM), for inactives: top-dose activity, negative = inhibition, most hits filed as inhibitors; 230,000 tested, 0.66% active; AlphaScreen L3MBTL1–H3K9me1 peptide binding; Q9Y468; note: nearly all actives have a fitted effect of over 60% in size
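AlphaScreen assay: L3MBTL1 (50 nM final) was preincubated 30 min at room temperature with biotinylated H3(1-15)K9me1 peptide (75 nM final), then 30 min with library compounds; streptavidin donor and nickel chelate acceptor beads (10 ug/mL final) added, 30 min dark.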
Numbers without * were called inactive; i = inactive; ? = inconclusive; . = no result shown; ! = not confirmed by another sample; [ ] = dose if it differs, or a comment. Unless noted, calls come from the whole dose curve; as a rule, active = well fitted curve in the direction sought with a large enough effect; inconclusive = small, poorly fitted or top-dose-only effect, or another doubt; inactive = no such curve, though single readings can be large; an effect the other way counts as inactive or inconclusive. Unless noted, % is set by controls: 0 for no effect and ±100 for the full control effect; potency is the fitted concentration of half-maximal effect.

SMILES	APE1 inh	GoLoco inh red	BLM helicase inh	KDM4E inh	RECQ1 helicase	L3MBTL1 block
COc1ccccc1NC(=S)NNC(=O)c1cc(C)n(C)n1	7.5%	6.4%	-2.7%	17.8µM*	6.8%	.
Cc1ccc2cc(CN(Cc3ccc4c(c3)OCO4)Cc3nnnn3Cc3ccco3)c(=O)[nH]c2c1C	9.0%	8.6%	-27.5%	?	i	?
Cc1c(Br)c(=O)oc2c(Br)c(O)c(O)cc12	3.2%	-13.1%	7.94µM*	?	i	3.55µM*
CC(=O)N[C@@H](CC(=O)O)C(=O)N[C@@H](CCC(=O)O)C(=O)O	3.55µM*!	78.5%	-1.5%	-8.0%	?	.
O=[N+]([O-])c1ccccc1Oc1ccccc1Cl	0.5%	2.2%	-16.7%	0.6%	1.4%	-14.1%
CCCCCC(N)=O	19.5%	-8.9%	-0.6%	.	-8.1%	4.4%
Brc1ccc2[nH]c3c(N4CCc5ccccc5C4)ncnc3c2c1	-2.0%	56.6%	4.9%	3.55µM*	-3.7%	.
Cc1ccc(C(=O)N/N=C/c2cn(Cc3ccccc3)c3ccccc23)cn1	12.6%	11.7%	-8.0%	?	-7.7%	?
CCOc1ccc(N=Nc2cc(C(C)C)ccc2O)cc1	0.3%	2.4%	0.1%	-0.6%	-7.7%	28.2µM*
COc1ccc(CNC(=O)C(C)n2ccc3cc(S(=O)(=O)N4CCCC4)ccc32)cc1OC (stereo not drawn)	.	.	0.7%	.	.	.
COC(=O)C1C(O)C(C)C(O)C(C)(O)/C=C\C=C(/C)C(=O)Nc2c(C)c(OC(C)=O)c3c(c2O)C(=O)C(C)=C2OCOC(=C23)/C(C)=C/C(C)(O)C(O)C(C)C1O (stereo not drawn)	-8.7%	-19.8%	-3.6%	3.16µM*	8.5%	.
O=Cc1ccc(O)cc1O	21.9%	.	0.0%	.	.	.
O=C(c1coc(=O)c(Br)c1)N1CCOCC1	12.6µM*	19.4%	1.3%	?	-9.4%	14.1µM*
COc1cccc(/C=N/Nc2nn3cnnc3c3ccccc23)c1O	-6.9%	29.3%	-11.3%	17.8µM*	5.4%	-2.6%
N#Cc1c(-c2cccc(O)c2)no[n+]1[O-]	-3.1%	.	.	.	.	.
Cc1cccc(Nc2nc3ccccc3s2)c1C	-2.6%	6.9%	-1.7%	-3.1%	-2.1%	-4.8%
O=Cc1ccc(O)c2ncccc12	-3.5%	3.3%	3.2%	3.16µM*	-1.1%	3.98µM*
CC[n+]1c(C)sc2sc3ccccc3c21	5.3%	11.2µM*	3.0%	14.1µM*	0.6%	.
CCOC(=O)N/N=C1/C[C@@H](O)[C@@H](O)[C@@H]2[C@@H]3C(=O)N(Cc4ccc5c(c4)OCO5)C(=O)[C@H]3CC[C@@H]12	?	.	3.8%[12.4 µM]	.	i[11.5 µM]	.
O=C(O)C(S)[C@@H](S)C(=O)O (stereo partly drawn)	14.1µM*	2.2%	3.6%	?	i	.
N#Cc1cccc(NC(=O)Cn2c3[n+](c4ccc(C(F)(F)F)cc42)CCCCC3)c1	3.6%	14.1µM*	-10.9%	-25.4%	5.1%	4.2%
C[C@H]1O[C@H](O[C@H]2[C@H](O)[C@@H](O)[C@@H](O[C@H]3[C@H](O)[C@@H](O)[C@H](O)O[C@@H]3CO)O[C@@H]2CO)[C@H](O)[C@@H](O)[C@@H]1N[C@H]1C=C(CO)[C@@H](O)[C@H](O)[C@H]1O	1.5%	.	.	.	.	.
Cc1ccc(N(C)C(=O)C2CCCN(c3ncnc4c3nc3n4CCCCC3)C2)cc1C (stereo not drawn)	.	.	-0.1%	.	.	.
Cn1c(SCc2ccccc2Cl)nc2c([nH]c3ccccc32)c1=O	.	.	0.4%	.	.	.
O=C(N/N=C/c1c(O)ccc2ccccc12)c1cccc(C(F)(F)F)c1	0.1%	30.3%	-8.8%	25.1µM*	7.8%	-5.5%
SMILES	APE1 inh	GoLoco inh red	BLM helicase inh	KDM4E inh	RECQ1 helicase	L3MBTL1 block
O=C(O)[C@@H](O)[C@H](O)[C@H](O)[C@@H](O)C(=O)O	1.3%	.	.	.	.	.
Cc1cccc2cc(C3CC(c4ccco4)=NN3S(=O)(=O)c3ccccc3)c(Cl)nc12 (stereo not drawn)	?	16.7%	-6.4%	-2.7%	28.2µM*	-13.8%
CS[C@@H]1SC[C@H]2C(=O)N(C)C(C(C)C)C(=O)OC[C@@H](NC(=O)c3cnc4ccccc4n3)C(=O)N[C@@H](C)C(=O)N(C)[C@H]1C(=O)N(C)C(C(C)C)C(=O)OC[C@@H](NC(=O)c1cnc3ccccc3n1)C(=O)N[C@@H](C)C(=O)N2C (stereo partly drawn)	?	.	25.7%	.	10µM*	.
CC(=O)Nc1ccc(/C=C/c2nc(-c3ccccc3O)n(-c3ccccc3)n2)cc1	.	.	-7.0%	.	.	.
CCCCc1c(CCC)c(=N)c2ccccc2n1C	-0.4%	11.2µM*	2.0%	?	7.7%	8.7%
CN[C@@H]1[C@@H](O)[C@@H](O[C@@H]2[C@@H](O)[C@H](OC3OC(CN)=CCC3N)[C@@H](N)C[C@H]2N)OC[C@]1(C)O (stereo partly drawn)	0.7%[21 µM]	.	.	.	.	.
COC(=O)[C@@H]1[C@@H]2C[C@H]3c4[nH]c5cc(OC)ccc5c4CCN3C[C@@H]2C[C@H](OC(=O)c2cc(OC)c(OC)c(OC)c2)[C@H]1OC	0.0%[21 µM]	22.8%[21.6 µM]	-12.0%[21.4 µM]	10µM*	-8.0%[25.9 µM]	.
COc1ccc(C2=Nn3c(nnc3-c3ccccc3C(F)(F)F)SC2)cc1OC	-11.9%	.	.	.	.	.
Nc1[nH]c(N=NC(=O)c2ccccc2O)c2ccccc12	18.4%	21.8%	2.5%	25.1µM*	-12.2%	-11.2%
COc1ccc(-n2c(=O)c(CCc3ccccc3)nc3cnc(N(C)C)nc32)cc1	1.7%	20.9%	-2.0%	.	-4.4%	.
CCn1c(O)c(/C=C/C=C/C=Nc2ccccc2)sc1=S	-6.8%	184.8%	-11.1%	3.7%	i	-13.1%
Nc1cc(=O)nc(SCC(=O)Nc2ccccc2)n1CCc1ccccc1	.	.	-2.7%	.	.	.
N=c1oc2c3c4c(cc2cc1C(=O)Nc1ccccc1)CCCN4CCC3	-1.1%	3.98µM*	-4.3%	-23.2%	-12.1%	40.9%
Oc1cc2c(cc1O)[C@@H](c1ccccc1)CNCC2	19.9%	12.6µM*	-7.6%	13.4%	-14.0%	-3.7%
C[C@H](CC[C@@H]1OC1(C)C)C1CC[C@H]2[C@@H]3CC=C4C[C@@H](O)CC[C@]4(C)[C@H]3CC[C@]12C (stereo partly drawn)	2.8%	-6.7%	.	.	i	.
NS(=O)(=O)c1ccc(N/N=C/c2ccc(O)cc2O)c([N+](=O)[O-])c1	7.0%	9.3%	-23.7%	-8.5%	-27.4%	-20.2%
N#Cc1cccc(-c2csc(N3CCC(C(N)=O)CC3)n2)c1	-9.9%	.	.	.	.	.
O=C1/C(=C\c2ccco2)SC(=S)N1Cc1ccccc1	?	105.8%	-21.6%	-14.3%	31.6µM*	-26.1%
O=C1C(SCCO)=C(SCCO)C(=O)c2ccccc21	?	3.55µM*!	8.91µM*	?	?	?
COc1cccc(/C=N/Nc2nc(Nc3ccc([N+](=O)[O-])cc3)nc(N3CCCC3)n2)c1O	-11.8%	-3.2%	28.2µM*	?	?	.
CNc1ccc(O)cc1	-7.5%	5.62µM*	.	.	31.6µM*	.
